Reference: PubChem BioAssay (Tox21)
Unmarked numbers belong to inactive results. Results filed as inconclusive are left out. Entries that show only a call come without a potency. The source made the active and inactive calls. Unless noted, calls come from the whole dose curve.

Key:
[1] = Nuclear factor erythroid 2-related factor 2/antioxidant responsive element (Nrf2/ARE) small molecule agonists: qHTS cell viability counter screen in human keratinocytes (AID 1919968; active = well fitted curve in the direction sought with a large enough effect in the repeat runs; an effect the other way counts as inactive or inconclusive; note: nearly all actives have a fitted effect of over 55% in size; note: potency is the fitted concentration of half-maximal effect)
How it was run: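 Cells of the KeratinoSens line were plated at 1,500 per well and left for 5 h before compound transfer from DMSO stocks. After a 23 h incubation (37 C, 5% CO2), CellTiter-Fluor was added. Signal was taken as fluorescence intensity 1 h later.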

[2] = Nuclear factor erythroid 2-related factor 2/antioxidant responsive element (Nrf2/ARE) small molecule agonists: luciferase reporter gene qHTS assay in human keratinocytes (AID 1919969); note: nearly all actives have a fitted effect of over 35% in size; note: potency is the fitted concentration of half-maximal effect
[3] = molecular target: Gonadotropin-releasing hormone receptor (Homo sapiens) (UniProt P30968); assay: Human gonadotropin-releasing hormone receptor (GnRHR) small molecule agonists, calcium flux assay in GnRHR-HEK293 cells (AID 1920063); note: nearly all actives have a fitted effect of over 35% in size; note: potency is the fitted concentration of half-maximal effect
How it was run: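 Compounds dissolved in DMSO are pin-transferred onto dye-loaded GnRHR-HEK293 cells, which were seeded 18 h before at 37 C/5% CO2. Calcium signal is read as fluorescence intensity at 1 s intervals for 3 min.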

[4] = molecular target: KiSS-1 receptor (Homo sapiens) (UniProt Q969F8); assay: Human kisspeptin (KISS1R) small molecule agonists, calcium flux assay in KISS1R-HEK293 cells (AID 1920064; active = well fitted curve in the direction sought with a large enough effect in the repeat runs; an effect the other way counts as inactive or inconclusive)
How it was run: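 Cell line: HEK293, stable human KISS1R. Dye loading 1 h at 37 C after 18 h culture. Read: kinetic fluorescence, 480/540 nm, 3 min at 1 s intervals.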

[5] = G protein-coupled receptor (GPCR) small molecule agonists, calcium flux assay: HEK293 wild type cell line counter screen (AID 1920065)
How it was run: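 Tox21 10K compounds, 15 concentrations each in triplicate, pin-transferred in DMSO onto dye-loaded cells; kinetic read at 480/540 nm for 3 min, 1 s intervals.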

[6] = p53 small molecule agonists, cell-based qHTS assay with human liver microsomes: qHTS cell viability counter screen (AID 1963579); note: nearly all actives have a fitted effect of over 45% in size
How it was run: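 Luminescent CellTiter-Glo read-out, 30 min at room temperature, gauged cytotoxicity in p53RE-bla cells exposed 16 h at 37 C to DMSO-dissolved compounds with metabolic activation by human liver microsomes and NADPH, each 0.5 mg/mL final.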

[7] = p53 small molecule agonists, cell-based qHTS assay with rat liver microsomes: qHTS cell viability counter screen (AID 1963580); note: nearly all actives have a fitted effect of over 45% in size
How it was run: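 Counter screen for cytotoxicity under metabolic activation: rat liver microsomes and NADPH, 0.5 mg/mL final each, added with compounds to p53RE-bla HCT-116 cells; 16 h at 37 C, then ATP luminescence read.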

[8] = molecular target: 5-hydroxytryptamine receptor 2A (Homo sapiens) (UniProt P28223); assay: 5-hydroxytryptamine receptor 2A (HTR2A) small molecule antagonists, cell-based qHTS assay (AID 1963586); note: nearly all actives have a fitted effect of over 45% in size; note: potency is the fitted concentration of half-maximal effect
How it was run: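 CHO cells stably expressing human HTR2A were plated for 18 h at 37 C, then loaded with calcium dye for 1 h. Compounds were preincubated 5 min at room temperature before DOI (4 nM solution) was added. Kinetic fluorescence was read for 3 min.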

[9] = molecular target: 5-hydroxytryptamine receptor 2A (Homo sapiens) (UniProt P28223); assay: 5-hydroxytryptamine receptor 2A (HTR2A) small molecule agonists, cell-based qHTS assay (AID 1963587); note: nearly all actives have a fitted effect of over 30% in size; note: potency is the fitted concentration of half-maximal effect
How it was run: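 HTR2A-CHO cells, plated 18 h at 37 C/5% CO2, dye-loaded 1 h at 37 C; compounds in DMSO added by pin tool (agonist mode). Intracellular calcium flux read as kinetic fluorescence on FDSS over 2 min at 1 s intervals.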

[10] = molecular target: Muscarinic acetylcholine receptor M1 (Homo sapiens) (UniProt P11229); assay: Cholinergic receptor muscarinic 1 (CHRM1) small molecule antagonists, cell-based qHTS assay (AID 1963588); note: nearly all actives have a fitted effect of over 40% in size
How it was run: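 Compounds were tested at 15 concentrations in three independent runs. Dye-loaded CHRM1-CHO cells were exposed 5 min at room temperature before stimulation by acetylcholine added at 50nM. Intracellular calcium was read kinetically on FDSS for 3 min.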

[11] = cAMP Responsive Elements (CRE) small molecule agonists, cell-based qHTS assay (AID 1963590)
How it was run: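 HEK 293T cells stably bearing CRE-bla were plated at 2,000 cells per well and rested 18 h. Compounds, positive controls or DMSO were added for 3 h at 37 C. LiveBLAzer B/G substrate was then loaded for 2 h at room temperature.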

[12] = cAMP Responsive Elements (CRE) small molecule antagonists, cell-based qHTS assay (AID 1963591; active = well fitted inhibition curve with a large enough effect in the signal ratio in the repeat runs, not every such curve was filed as active; the % refers to the signal ratio; note: potency is the fitted concentration of half-maximal effect)
How it was run: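 First, CRE-bla HEK293T cells settled 18 h at 37 C. Next, compound and 0.25 uM final NKH477 were applied for 3 h. Last, LiveBLAzer B/G substrate was loaded for 2 h at room temperature.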

[13] = molecular target: Beta-2 adrenergic receptor (Homo sapiens) (UniProt P07550); assay: Adrenergic beta2 receptor (ADRB2) small molecule antagonists, cell-based qHTS assay (AID 1963592); note: series mostly up to about 92 µM; nearly all actives have a fitted effect of over 50% in size
How it was run: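 Assay format: CHO-ADRB2 cells, 18-20hr seeding at 37C/5% CO2, then compound plus 1nM isoproterenol agonist mix for 0.5hr RT. Homogeneous time-resolved fluorescence cAMP detection after 1hr, expressed as 665/615 nm ratio.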

[14] = molecular target: D(2) dopamine receptor (Homo sapiens) (UniProt P14416); assay: Dopamine D2 receptor (DRD2) small molecule agonists, cell-based qHTS assay (AID 1963594); note: nearly all actives have a fitted effect of over 35% in size
How it was run: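 HEK293 cells stably expressing DRD2 were cultured 24 h at 37 C, then given Ro20-1724 (0.1 mM final) and compounds for 10 min at room temperature. NKH477 (200nM) was then added for 30 min. cAMP was read by HTRF.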

[15] = molecular target: D(2) dopamine receptor (Homo sapiens) (UniProt P14416); assay: Dopamine D2 receptor (DRD2) small molecule antagonists, cell-based qHTS assay (AID 1963595; active = well fitted inhibition curve with a large enough effect in the signal ratio in the repeat runs, with a control signal flat; the % refers to the signal ratio; note: potency is the fitted concentration of half-maximal effect)
How it was run: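 Readout: HTRF cAMP, cAMP-d2 competing with cellular cAMP for anti-cAMP cryptate, read after 1 h. Cells: DRD2-HEK293. Conditions: 0.1 mM Ro20-1724, 12 nM quinpirole, 200 nM NKH477, 30 min RT.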

[16] = p53 small molecule agonists, cell-based qHTS assay: qHTS cell viability counter screen (AID 1963581); note: nearly all actives have a fitted effect of over 45% in size
How it was run: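 ATP content measured by luminescence in HCT-116 p53RE-bla cells treated 16 h at 37 C, same wells as the reporter screen.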

[17] = molecular target: Muscarinic acetylcholine receptor M1 (Homo sapiens) (UniProt P11229); assay: Cholinergic receptor muscarinic 1 (CHRM1) small molecule agonists, cell-based qHTS assay (AID 1963589); note: nearly all actives have a fitted effect of over 35% in size
How it was run: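 Homogeneous fluorescence calcium flux, agonist mode. Human M1-expressing CHO cells; compound dosed at 15 concentrations, three independent runs; signal sampled every 1 sec.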

[18] = molecular target: Beta-2 adrenergic receptor (Homo sapiens) (UniProt P07550); assay: Adrenergic beta2 receptor (ADRB2) small molecule agonists, cell-based qHTS assay (AID 1963593);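 note: CHO cells stably overexpressing human ADRB2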
How it was run: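 CHO cells stably over-expressing ADRB2 were plated overnight at 37C, then dosed with compounds plus a stimulation mix containing 100uM IBMX and 25uM Ro-20-1724 for 0.5hr at room temperature. cAMP was measured by HTRF competition, 1hr.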

[19] = p53 small molecule agonists, cell-based qHTS assay with human liver microsomes (AID 1963577);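 note: p53 response element beta-lactamase reporter cells with liver microsomes plus NADPH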
How it was run: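 p53RE-bla cells; 5 h settle, 37 C/5% CO2; cpd + HLM 0.5 mg/mL + NADPH 0.5 mg/mL (final); 16 h 37 C; LiveBLAzer 2 h RT dark; fluorescence readout.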

[20] = p53 small molecule agonists, cell-based qHTS assay (AID 1963582; active = well fitted activation curve with a large enough effect in the signal ratio in the repeat runs, not every such curve was filed as active; the % refers to the signal ratio; note: potency is the fitted concentration of half-maximal effect)
How it was run: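 16 h compound exposure (37 C) of p53 response element–bla cells, preceded by 5 h recovery at 37 C/5% CO2; read-out via LiveBLAzer B/G FRET substrate, 2 h RT, fluorescence intensity.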

Beta-2 adrenergic receptor (Homo sapiens), sequence (P07550 whole entry, looked up): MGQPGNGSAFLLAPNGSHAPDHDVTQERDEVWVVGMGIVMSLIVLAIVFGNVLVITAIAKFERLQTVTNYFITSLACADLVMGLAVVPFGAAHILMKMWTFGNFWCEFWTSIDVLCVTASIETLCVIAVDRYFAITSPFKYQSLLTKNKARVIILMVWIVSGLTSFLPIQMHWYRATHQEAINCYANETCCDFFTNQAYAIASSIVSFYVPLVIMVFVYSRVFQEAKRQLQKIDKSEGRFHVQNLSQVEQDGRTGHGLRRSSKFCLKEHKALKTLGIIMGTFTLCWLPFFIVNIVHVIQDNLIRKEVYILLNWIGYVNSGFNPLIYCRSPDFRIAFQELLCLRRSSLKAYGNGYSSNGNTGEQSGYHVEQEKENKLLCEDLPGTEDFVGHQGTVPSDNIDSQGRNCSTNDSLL
Gonadotropin-releasing hormone receptor (Homo sapiens), sequence (P30968 whole entry, looked up): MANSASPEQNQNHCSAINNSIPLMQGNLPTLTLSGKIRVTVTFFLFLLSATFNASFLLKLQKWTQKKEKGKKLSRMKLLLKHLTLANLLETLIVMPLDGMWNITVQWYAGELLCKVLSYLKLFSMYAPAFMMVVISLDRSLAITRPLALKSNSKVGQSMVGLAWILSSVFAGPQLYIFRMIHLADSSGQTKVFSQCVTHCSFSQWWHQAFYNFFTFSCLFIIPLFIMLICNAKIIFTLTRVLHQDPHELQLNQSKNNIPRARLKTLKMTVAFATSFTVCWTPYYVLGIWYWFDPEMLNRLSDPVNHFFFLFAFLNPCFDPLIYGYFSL
5-hydroxytryptamine receptor 2A (Homo sapiens), sequence (P28223 whole entry, looked up): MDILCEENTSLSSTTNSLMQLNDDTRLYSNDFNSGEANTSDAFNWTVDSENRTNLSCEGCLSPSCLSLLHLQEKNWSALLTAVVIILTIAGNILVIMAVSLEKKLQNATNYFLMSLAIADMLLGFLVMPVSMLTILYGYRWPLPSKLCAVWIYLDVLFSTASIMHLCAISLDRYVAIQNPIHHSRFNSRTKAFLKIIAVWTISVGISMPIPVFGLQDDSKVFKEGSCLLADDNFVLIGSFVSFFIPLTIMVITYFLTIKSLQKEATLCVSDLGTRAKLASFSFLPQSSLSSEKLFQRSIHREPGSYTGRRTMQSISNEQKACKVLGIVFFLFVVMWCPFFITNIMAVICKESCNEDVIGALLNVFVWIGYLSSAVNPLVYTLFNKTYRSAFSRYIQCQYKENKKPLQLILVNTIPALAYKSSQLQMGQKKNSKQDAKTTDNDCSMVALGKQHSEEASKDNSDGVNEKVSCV
Muscarinic acetylcholine receptor M1 (Homo sapiens), sequence (P11229 whole entry, looked up): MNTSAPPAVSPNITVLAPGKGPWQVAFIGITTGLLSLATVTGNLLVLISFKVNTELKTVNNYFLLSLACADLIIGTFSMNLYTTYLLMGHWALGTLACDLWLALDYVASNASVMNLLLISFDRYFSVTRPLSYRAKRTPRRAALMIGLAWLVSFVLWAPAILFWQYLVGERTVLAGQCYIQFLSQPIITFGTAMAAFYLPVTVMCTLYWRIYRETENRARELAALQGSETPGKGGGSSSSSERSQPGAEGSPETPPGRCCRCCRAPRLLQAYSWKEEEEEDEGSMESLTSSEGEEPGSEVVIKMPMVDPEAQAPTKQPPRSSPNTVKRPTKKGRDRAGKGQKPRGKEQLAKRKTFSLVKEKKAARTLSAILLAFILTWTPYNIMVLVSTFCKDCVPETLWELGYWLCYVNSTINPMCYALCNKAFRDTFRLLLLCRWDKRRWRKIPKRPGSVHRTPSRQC
D(2) dopamine receptor (Homo sapiens), sequence (P14416 whole entry, looked up): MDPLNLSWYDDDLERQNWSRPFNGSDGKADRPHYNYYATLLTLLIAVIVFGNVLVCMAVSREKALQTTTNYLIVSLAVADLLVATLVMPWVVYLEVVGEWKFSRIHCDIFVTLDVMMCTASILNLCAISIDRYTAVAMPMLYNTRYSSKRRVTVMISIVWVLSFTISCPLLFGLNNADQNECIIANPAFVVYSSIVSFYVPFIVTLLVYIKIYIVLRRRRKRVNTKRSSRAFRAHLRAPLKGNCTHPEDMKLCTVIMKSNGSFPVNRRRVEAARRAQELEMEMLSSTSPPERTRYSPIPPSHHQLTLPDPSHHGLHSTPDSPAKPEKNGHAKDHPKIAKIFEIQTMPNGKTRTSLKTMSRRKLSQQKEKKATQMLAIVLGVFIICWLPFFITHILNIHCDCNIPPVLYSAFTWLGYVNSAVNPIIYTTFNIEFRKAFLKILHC
KiSS-1 receptor (Homo sapiens), sequence (Q969F8 whole entry, looked up): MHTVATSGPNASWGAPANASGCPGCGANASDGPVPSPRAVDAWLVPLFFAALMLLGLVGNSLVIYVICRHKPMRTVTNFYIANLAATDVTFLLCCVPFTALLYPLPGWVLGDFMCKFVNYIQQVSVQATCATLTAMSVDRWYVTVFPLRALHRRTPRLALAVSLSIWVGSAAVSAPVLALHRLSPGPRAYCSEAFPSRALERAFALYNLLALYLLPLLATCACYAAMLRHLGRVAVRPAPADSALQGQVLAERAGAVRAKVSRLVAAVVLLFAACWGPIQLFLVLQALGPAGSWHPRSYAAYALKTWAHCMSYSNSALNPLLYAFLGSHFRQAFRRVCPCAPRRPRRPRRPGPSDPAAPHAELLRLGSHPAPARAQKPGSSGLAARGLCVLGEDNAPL

| Compound | Potency [1] | Potency [2] | Potency [3] | Potency [4] | Potency [5] | Potency [6] | Potency [7] | Potency [8] | Potency [9] | Potency [10] | Potency [11] | Potency [12] | Potency [13] | Potency [14] | Potency [15] | Potency [16] | Potency [17] | Potency [18] | Potency [19] | Potency [20] |
| --- | --- | --- | --- | --- | --- | --- | --- | --- | --- | --- | --- | --- | --- | --- | --- | --- | --- | --- | --- | --- |
| c1ccc2nc(N3CCNCC3)ccc2c1 | inactive | inactive | inactive | inactive | inactive | inactive | inactive | 0.0033 µM (active) | 0.0048 µM (active) | inactive | inactive | inactive | inactive | inactive | inactive |  |  |  |  |  |
| CCCN(CCC)c1c([N+](=O)[O-])cc(S(C)(=O)=O)cc1[N+](=O)[O-] | inactive | inactive | inactive | inactive | inactive | inactive |  | inactive | inactive |  |  | inactive | inactive | inactive | inactive | inactive | inactive | inactive |  |  |
| Oc1cccc(Cl)c1 | inactive | inactive | inactive | inactive |  | inactive | inactive | inactive | inactive | inactive | inactive | inactive | inactive | inactive | inactive |  |  |  | inactive |  |
| CCc1ccccc1N | inactive | inactive | inactive | inactive | inactive |  | inactive | inactive | inactive | inactive | inactive | inactive | inactive | inactive | inactive | inactive |  |  |  |  |
| Cc1ncsc1CCCl | inactive | inactive | inactive | inactive | inactive |  | inactive | inactive | inactive | inactive |  |  |  | inactive | inactive | inactive | inactive | inactive |  |  |
| Nc1n[nH]c(N)n1 | inactive | 27.8 µM (active) | inactive | inactive |  | inactive | inactive | inactive |  | inactive |  |  | inactive | inactive | inactive |  | inactive | inactive | inactive | inactive |
| Cc1ccc(-c2c(Cl)nc(C#N)n2S(=O)(=O)N(C)C)cc1 | 15.3 µM (active) | 9.68 µM (active) | inactive | inactive |  | inactive | inactive | inactive | inactive |  |  |  | inactive | inactive |  |  | inactive |  | inactive |  |
| NNC(N)=O | inactive | inactive | inactive | inactive | inactive |  | inactive | inactive | inactive | inactive | inactive |  | inactive | inactive | inactive | inactive | inactive | inactive |  |  |
| C[N+](C)(C)CCOC(=O)C(O)(c1ccccc1)c1ccccc1 | inactive | inactive | inactive | inactive |  | inactive | inactive |  | inactive |  | inactive |  | inactive | inactive | inactive | inactive | inactive | inactive | inactive | inactive |
| COc1nn(CSP(=S)(OC)OC)c(=O)s1 | inactive | 68.6 µM (active) | inactive | inactive | inactive |  |  | inactive | inactive |  |  |  | inactive |  |  |  | inactive |  |  |  |
| ClC(Cl)C(Cl)(Cl)Cl | inactive | inactive | inactive | inactive | inactive |  | inactive | inactive |  | inactive | inactive | inactive | inactive | inactive | inactive |  | inactive |  |  |  |
| CC(Cc1ccc(O)cc1)NCC(O)c1cc(O)cc(O)c1 (stereo not drawn) | inactive | inactive | 0.0338 µM (active) | inactive | inactive |  |  |  |  | inactive |  | inactive |  |  | 5.96 µM (active) |  | inactive |  |  |  |
| c1ccc(Nc2ccc(Nc3ccccc3)cc2)cc1 | inactive | 27.2 µM (active) | inactive | inactive | inactive |  | inactive |  |  |  | inactive | inactive | inactive |  | inactive | inactive |  |  |  |  |
| CCCCP(CCCC)CCCC | inactive | inactive | inactive | inactive |  | inactive |  | inactive | inactive | inactive |  | inactive | inactive | inactive | inactive | inactive | inactive | inactive | inactive | inactive |
| CNC(C)Cc1ccc2c(c1)OCO2 (stereo not drawn) | inactive | 84.3 µM (active) | inactive | inactive |  |  | inactive | 1.03 µM (active) | 0.602 µM (active) |  | inactive | inactive |  | inactive | inactive | inactive | inactive |  | inactive | inactive |
| N#Cc1c[nH]cc1-c1cccc2c1OC(F)(F)O2 | inactive | inactive | inactive | inactive | inactive |  | inactive | inactive | inactive | inactive |  |  | inactive | inactive | inactive |  | inactive |  |  | 14.5 µM (active) |
| CCO/N=C(\CC)C1=C(O)CC(c2c(C)cc(C)cc2C)CC1=O (stereo not drawn) | inactive | inactive | inactive | inactive |  |  | inactive | inactive | inactive |  |  |  | inactive |  |  |  |  |  | inactive |  |
| CCCCOC(=O)c1ccccc1N | inactive | inactive | inactive | inactive | inactive |  | inactive | inactive |  | inactive |  | 61.4 µM (active) | inactive | inactive |  | inactive | inactive |  |  |  |
| CN(C)c1ccc(N=Nc2ccccc2)cc1 | inactive | 3.07 µM (active) | inactive | inactive |  | inactive |  | inactive | inactive | inactive |  |  |  | inactive | inactive | inactive | inactive |  | inactive | inactive |
